Read-out in assay [1]: Monocyte Chemoattractant Protein-1 (MCP1), CCL2 (gene 6347)
Kind of assay: BSK_LPS_MCP1: BioMAP Diversity Plus: LPS Assay for Monocyte Chemoattractant Protein-1 (MCP1) Biomarker Activity (AID 2283081).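 For AC50: co-culture stimulated with LPS; secreted MCP-1 protein quantified by ELISA in culture supernatant.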 The conditions noted are these: primary human HUVEC with PBMC; actives raise or lower the signal. Summed up:
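Values derive from bidirectional fitting against DMSO of ELISA-measured MCP-1 in a human primary endothelial and mononuclear cell co-culture, 24 h after chemical addition under LPS activation.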

A short description of assay [2]: BSK_LPS_PGE2: BioMAP Diversity Plus: LPS Assay for Prostaglandin E2 (PGE2) Biomarker Activity (AID 2283082).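 For AC50: secreted prostaglandin E2 measured by ELISA in LPS-stimulated co-culture.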 The note with it: primary human HUVEC with PBMC; actives raise or lower the signal. In outline: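 Primary human endothelial cells and blood mononuclear cells, co-cultured with LPS, receive test chemical; PGE2 ELISA follows at 24 h, with SRB-stained parallel cultures flagging cytotoxicity.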

Read-out in assay [3]: Macrophage colony-stimulating factor (MCSF), CSF1 (gene 1435)
Kind of assay: BSK_LPS_MCSF: BioMAP Diversity Plus: LPS Assay for Macrophage colony-stimulating factor (MCSF) Biomarker Activity (AID 2283083). The conditions noted are these: primary human HUVEC with PBMC; actives raise or lower the signal. Summed up: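 Bidirectional fit versus DMSO of ELISA-measured M-CSF in co-cultured human umbilical vein endothelial cells and PBMC, sampled 24 h after dosing.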

Read-out in assay [4]: Tissue Factor, F3 (gene 2152)
Description: BSK_LPS_TissueFactor: BioMAP Diversity Plus: LPS Assay for Tissue Factor Biomarker Activity (AID 2283084). The conditions noted are these: primary human HUVEC with PBMC; actives raise or lower the signal. In outline: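 Read-out: CD142 ELISA, 24 h. System: LPS-driven human endothelial/PBMC co-culture. Analysis: up- or down-signal fitted against DMSO.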

Read-out in assay [5]: Tumor necrosis factor (Homo sapiens) (UniProt P01375)
Kind of assay: BSK_LPS_TNFa: BioMAP Diversity Plus: LPS Assay for Tumour Necrosis Factor alpha (TNFa) Biomarker Activity (AID 2283085).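 For AC50: TNFa protein level quantified by ELISA in the co-culture.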 The conditions noted are these: primary human HUVEC with PBMC; actives raise or lower the signal. Summed up: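 ELISA-based TNFa endpoint in a human endothelial–PBMC co-culture sampled 24 h post-exposure. Curves were fitted in both directions using DMSO as baseline of activity.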

Read-out in assay [6]: Vascular cell adhesion molecule 1 (VCAM1), VCAM1 (gene 7412)
Kind of assay: BSK_LPS_VCAM1: BioMAP Diversity Plus: LPS Assay for Vascular cell adhesion molecule 1 (VCAM1) Biomarker Activity (AID 2283086). The note with it: primary human HUVEC with PBMC; actives raise or lower the signal. Summed up: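 Measured by ELISA: VCAM-1 in LPS-activated HUVEC/PBMC co-cultures 24 h after treatment. Values reflect bidirectional fitting with DMSO as baseline.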

Read-out in assay [7]: CD38, CD38 (gene 952)
Kind of assay: BSK_SAg_CD38: BioMAP Diversity Plus: SAg Assay for CD38 Biomarker Activity (AID 2283087). The conditions noted are these: primary human HUVEC with PBMC; actives raise or lower the signal. Summed up:
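Measures CD38 on a human endothelial/PBMC co-culture driven by SEB and TSST-1, 24 h after compound exposure, using ELISA with fluorescence detection; DMSO defines baseline for bidirectional curve fitting.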

Read-out in assay [8]: CD40, CD40 (gene 958)
Kind of assay: BSK_SAg_CD40: BioMAP Diversity Plus: SAg Assay for CD40 Biomarker Activity (AID 2283088). The note with it: primary human HUVEC with PBMC; actives raise or lower the signal. In outline:
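Endpoint derived by fitting increases or decreases versus DMSO controls. CD40 is detected by fluorescence ELISA in a human vascular co-culture of endothelium and PBMC at 24 h.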

Read-out in assay [9]: CD69, CD69 (gene 969)
Kind of assay: BSK_SAg_CD69: BioMAP Diversity Plus: SAg Assay for CD69 Biomarker Activity (AID 2283089).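 For AC50: cell surface CD69 protein quantified by ELISA with fluorescence detection.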 The conditions noted are these: primary human HUVEC with PBMC; actives raise or lower the signal. Summed up: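 Values derive from bidirectional fitting relative to DMSO vehicle. Cells: umbilical vein endothelium plus peripheral blood mononuclear cells, treated 24 h before fluorescent ELISA for CD69.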

Read-out in assay [10]: Monocyte Chemoattractant Protein-1 (MCP1), CCL2 (gene 6347)
Description: BSK_SAg_MCP1: BioMAP Diversity Plus: SAg Assay for Monocyte Chemoattractant Protein-1 (MCP1) Biomarker Activity (AID 2283090). The note with it: primary human HUVEC with PBMC; actives raise or lower the signal. Summed up:
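Values derive from bidirectional fitting of ELISA-measured MCP1 against DMSO controls. Readings were taken 24 h after dosing human vascular endothelial cells co-cultured with peripheral blood mononuclear cells under superantigen stimulation.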

Read-out in assay [11]: E-selectin (Homo sapiens) (UniProt P16581)
Kind of assay: BSK_SAg_Eselectin: BioMAP Diversity Plus: SAg Assay for Eselectin Biomarker Activity (AID 2283091). The conditions noted are these: primary human HUVEC with PBMC; actives raise or lower the signal. Summed up:
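Endpoint values derive from bidirectional fitting relative to DMSO, using ELISA-measured E-selectin in a human vascular co-culture (umbilical vein endothelium plus PBMC) sampled 24 h after dosing.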

Read-out in assay [12]: Monokine induced gamma interferon (MIG), CXCL9 (gene 4283)
Kind of assay: BSK_SAg_MIG: BioMAP Diversity Plus: SAg Assay for Monokine induced gamma interferon (MIG) Biomarker Activity (AID 2283092). The conditions noted are these: primary human HUVEC with PBMC; actives raise or lower the signal. Summed up:
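Values reflect bidirectional fitting of ELISA-measured MIG against DMSO vehicle, taken 24 h after dosing of a co-culture of human umbilical vein endothelial cells and peripheral blood mononuclear cells.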

Assay [13] can be described thus: BSK_SAg_PBMCCytotoxicity: PBMC Cytotoxicity Assessment in the BioMAP Diversity Plus: SAg Assay (AID 2283093).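 For AC50: PBMC superantigen activated with SEB plus TSST-1 one hour after compound addition.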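 Note: PBMC viability measured as Alamar Blue reduction fluorescence at 546/580 nm; fitted both ways against DMSO so a hit may be loss or gain of signal.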 The conditions noted are these: primary human HUVEC with PBMC. Summed up: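 Alamar Blue reduction (6 h, 546/580 nm) reports PBMC cytotoxicity after 90 h superantigen activation (SEB, TSST-1; 20 ng/mL final each) with 1 h compound pre-treatment. Gain or loss of signal fitted versus DMSO.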

Read-out in assay [14]: Interleukin-8 (IL8), CXCL8 (gene 3576)
Kind of assay: BSK_SAg_IL8: BioMAP Diversity Plus: SAg Assay for Interleukin-8 (IL8) Biomarker Activity (AID 2283094). The conditions noted are these: primary human HUVEC with PBMC; actives raise or lower the signal. Summed up: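 Primary human endothelial cells with PBMC, exposed 24 h; IL-8 determined by ELISA, analysed bidirectionally relative to DMSO.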

Assay [15] can be described thus: BSK_SAg_Proliferation: Cell Proliferation Assessment in the BioMAP Diversity Plus: SAg Assay (AID 2283095).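 Note: relative cell number as total protein by SRB absorbance in sub-confluent culture.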 The conditions noted are these: primary human HUVEC with PBMC. Summed up:
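A human primary co-culture of umbilical vein endothelium and blood mononuclear cells receives compound; relative cell number is quantified at 96 h by SRB staining and 560 nm absorbance, with DMSO-referenced bidirectional curve fitting.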

The nature of assay [16]: BSK_SAg_SRB: Viability Assessment in the BioMAP Diversity Plus: SAg Assay (AID 2283096).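 Note: cells read one day after compound addition; hits may be either gain or loss of signal compared with DMSO.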 The conditions noted are these: primary human HUVEC with PBMC. In outline: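 This overt-cytotoxicity endpoint quantifies protein in human endothelial/PBMC co-cultures at 24 h using SRB absorbance (560 nm) after trichloroacetic acid fixation. Values reflect signal change from the DMSO negative control, fitted bidirectionally.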

SMILES strings stand for the structures. Calls of active or inactive are those of the source. Rule for the calls: active = hit-call score of the fitted dose curve at least 0.9, where 1 is the maximum; inactive = score below 0.9.

The source of these data is PubChem BioAssay (EPA / NIEHS).

Usually AC50 stands for the midpoint of the concentration-response curve, whichever way the signal moves.

E-selectin (Homo sapiens), sequence (P16581 whole entry, looked up): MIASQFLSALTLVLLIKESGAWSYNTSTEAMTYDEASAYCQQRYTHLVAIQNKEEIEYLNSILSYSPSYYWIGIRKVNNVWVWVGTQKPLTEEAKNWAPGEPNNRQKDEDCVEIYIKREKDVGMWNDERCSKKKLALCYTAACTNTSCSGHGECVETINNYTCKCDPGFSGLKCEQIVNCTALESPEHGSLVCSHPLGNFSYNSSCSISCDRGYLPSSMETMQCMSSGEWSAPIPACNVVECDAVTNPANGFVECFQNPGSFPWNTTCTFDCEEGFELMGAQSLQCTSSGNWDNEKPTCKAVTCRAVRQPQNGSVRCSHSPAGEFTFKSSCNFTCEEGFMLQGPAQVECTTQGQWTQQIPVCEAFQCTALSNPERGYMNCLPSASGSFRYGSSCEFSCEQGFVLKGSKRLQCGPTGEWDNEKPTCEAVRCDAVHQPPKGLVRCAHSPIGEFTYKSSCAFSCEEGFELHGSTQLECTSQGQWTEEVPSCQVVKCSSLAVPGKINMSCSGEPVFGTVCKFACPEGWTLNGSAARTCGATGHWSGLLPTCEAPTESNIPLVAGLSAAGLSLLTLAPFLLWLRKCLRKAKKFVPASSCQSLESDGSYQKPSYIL
Tumor necrosis factor (Homo sapiens), sequence (P01375 whole entry, looked up): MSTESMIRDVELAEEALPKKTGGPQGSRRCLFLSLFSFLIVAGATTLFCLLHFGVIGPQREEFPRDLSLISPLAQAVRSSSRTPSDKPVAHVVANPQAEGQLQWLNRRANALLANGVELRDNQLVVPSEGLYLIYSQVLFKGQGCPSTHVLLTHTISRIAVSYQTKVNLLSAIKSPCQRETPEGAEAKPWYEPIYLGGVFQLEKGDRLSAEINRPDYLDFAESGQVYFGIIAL

`c1ccc(-c2cccc(-c3ccccc3)c2)cc1`: the AC50 is 29.5 µM (active) in [1]; 0.75 µM (active) in assay [2]; 30.2 µM (active) in [3]; 32.7 µM (active) in assay [4]; 27.3 µM (active) in [6]; 30.5 µM (active) in assay [7]. Further, the AC50 in [8] was 29.4 µM (active); in assay [9], 30.9 µM (active); in [10], 32.5 µM (active); in assay [11] it was 33.1 µM (active); in assay [13] it was 20 µM (active); in [14], 20 µM (active). The AC50 is 29.2 µM (active) in assay [15] and 27.5 µM (active) in [16]. The outcome in assay [5] and in [12] was inactive.

For `Cc1cc(Cl)ccc1N`, the outcome in assay [1], in assay [2], in [3], in [4], in [5] and in [6] was inactive. Moreover, the outcome in [7], in assay [8], in assay [9], in assay [10], in assay [11] and in assay [12] was inactive. The result in assay [13] and in [15] was inactive.

In the case of `Oc1c(Cl)cc(Cl)cc1Cl`, the result in assay [1], in assay [2], in assay [3], in assay [4], in assay [5] and in assay [6] was inactive. Further, the result in assay [7], in [9], in assay [10], in assay [11], in assay [12] and in assay [15] was inactive. Besides, the result in assay [16] was inactive. The AC50 in assay [8] was 13.3 µM (active).

With `O=C(O)C1(c2ccc3c(c2)OC[C@H](Cc2ccc(-c4ccccc4)cc2)[C@H]3O)CCCC1`, the outcome in assay [1], in assay [2], in assay [3], in assay [4], in assay [5] and in assay [9] was inactive. Besides, the result in [12] and in assay [13] was inactive. For the same compound, the half-maximal activity concentration (AC50) in assay [7] was 23.3 µM (active); in assay [8], 20 µM (active); in [10] it was 20 µM (active); in [11] it was 14.1 µM (active); in assay [14], 24.6 µM (active); in assay [15], 16.7 µM (active).

`CCCCCCCCCCCCc1cccc(S(=O)(=O)O)c1`: the outcome in assay [1], in [2], in assay [3], in assay [4], in assay [5] and in assay [6] was inactive. Also, the result in [7], in assay [8], in [9], in [10], in assay [11] and in assay [12] was inactive. For the same compound, the result in assay [13] and in [15] was inactive.

Turning to `Cc1ccccc1OP(=O)(Oc1ccccc1C)Oc1ccccc1C`, the AC50 in assay [1] is 12.7 µM (active); in [3], 11.2 µM (active); in [4] it was 27.5 µM (active); in assay [7], 28.9 µM (active); in assay [8], 12.5 µM (active); in [9], 13.8 µM (active). Further, the AC50 was 14.8 µM (active) in assay [10]; 30.6 µM (active) in assay [11]; 33.6 µM (active) in assay [12]; 26.6 µM (active) in assay [13]; 12.4 µM (active) in assay [14]; 12.7 µM (active) in assay [15]. For the same compound, the outcome in assay [2] and in assay [5] was inactive.

`CC(C)N(C(=O)CCl)c1ccccc1`: the concentration at half-maximal activity (AC50) was 27.3 µM (active) in assay [1]; 20 µM (active) in assay [3]; 26 µM (active) in assay [5]; 20 µM (active) in assay [7]; 27.5 µM (active) in assay [8]; 20 µM (active) in [9]. Further, the AC50 in assay [10] was 27.9 µM (active); in assay [11], 20 µM (active); in assay [12], 31.1 µM (active); in assay [13], 16.7 µM (active); in assay [15] it was 3.59 µM (active). Besides, the outcome in assay [2], in assay [4] and in assay [14] was inactive.
